Structures are written as SMILES. “And” between values parts separate entries of the source, which are not always exact repeats. Identical values can stand only once. Records with an inconclusive call do not appear. A structure can be active in one record and inactive in another. The source made the active and inactive calls. The calls were made as follows, unless noted: active = hit-call score of the fitted dose curve at least 0.9, where 1 is the maximum; inconclusive = response in the unintended direction; inactive = score below 0.9.

The target of experiment [1] is rat Gamma-Aminobutyric Acid Type A Receptor, Non-Selective (GABAR-NonSelective), Gabra1 (gene 29705) (UniProt P62813). As to the kind of experiment: NVS_LGIC_rGABAR_NonSelective: NovaScreen (NVS) Ligand-Gated Ion Channel Assay for rat Gamma-Aminobutyric Acid Type A Receptor, Non-Selective (GABAR-NonSelective) (AID 2283326). In outline: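 Compounds were first screened in duplicate at 25 uM, with actives run as singleton concentration series (max 50 uM). Binding of a radioligand to rat whole-brain GABA-A preparation was measured by filtration and scintillation counting after 1 h, DMSO baseline.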

In experiment [2] the target is human Peripheral-type Benzodiazepine Receptor (PBR), TSPO (gene 706) (UniProt P30536). As to the kind of experiment: NVS_MP_hPBR: NovaScreen (NVS) Membrane Protein Assay for human Peripheral-type Benzodiazepine Receptor (PBR) (AID 2283331).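 Also: hits reduce radioligand binding relative to DMSO baseline.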 In outline:
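Cell-free radioligand displacement, human colonic membranes, 1 h exposure. Filter radiodetection read-out. Single-concentration duplicates (25 uM), then concentration-response for actives; DMSO negative control.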

Experiment [3] has as its target rat Peripheral-type Benzodiazepine Receptor (PBR), Tspo (gene 24230) (UniProt P16257). As to the kind of experiment: NVS_MP_rPBR: NovaScreen (NVS) Membrane Protein Assay for rat Peripheral-type Benzodiazepine Receptor (PBR) (AID 2283335). The essentials: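 Single-concentration duplicate screening at 25 uM preceded concentration-series retesting of actives. Binding of a specific radioligand to rat kidney membrane PBR was read by filtration radiodetection after 1 h, with plate-wise positive and negative controls.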

Experiment [4] has as its target Small conductance calcium-activated potassium channel protein 1 (Rattus norvegicus) (UniProt P70606). As to the kind of experiment: NVS_IC_rKCaCh: NovaScreen (NVS) Ion Channel Assay for rat Potassium Channel, Ca2+ Act., VI (KCaCh) (AID 2283336). In outline: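 Filter-based scintillation counting of radioligand bound to rat forebrain membrane preparations, measured 1 h after compound addition. Primary screen used 25 uM in duplicate, with concentration-response follow-up; signal decrease relative to DMSO marks activity.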

For experiment [5], the target named is bovine Estrogen Receptor (ER), ESR1 (gene 407238) (UniProt P49884). As to the kind of experiment: NVS_NR_bER: NovaScreen (NVS) Nuclear Receptor Binding Assay for bovine Estrogen Receptor (ER) (AID 2283345).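 Also: actives lower the bound radioligand count which means they displace the ER ligand.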 The essentials: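 Cell-free radioligand binding with receptor from bovine uterine membranes, read by scintillation counting 18 h after dosing. Loss of specific binding was scored against DMSO; primary screen at 25 uM in duplicate, actives then run as concentration series.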

Experiment [6] has as its target rat Glutamate, AMPA Site (AMPA), Gria1 (gene 50592) (UniProt P19490). Kind of experiment: NVS_LGIC_rAMPA: NovaScreen (NVS) Ligand-Gated Ion Channel Assay for rat Glutamate, AMPA Site (AMPA) (AID 2283324). The essentials:
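Screening at 25 uM in duplicate preceded concentration series reaching 50 uM for qualifying compounds. Radioligand displacement on rat forebrain membranes, 1 h, filter-based scintillation readout; reduced binding relative to DMSO.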

Experiment [7] is described as follows: NVS_IC_rCaBTZCHL: NovaScreen (NVS) Ion Channel Assay for Calcium Channel, Type L, Benzothiazepine Site (CaBTZCHL) (AID 2283337). In outline: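 Rat cortical membrane preparation, cell-free. Radioligand displaced by test chemical; 1.5 h incubation; filtration, scintillation count. DMSO = negative control/baseline. Primary: duplicate, 25 uM; secondary: concentration series.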

Another experiment concerns NCBI gene 100848466. Kind of experiment: NVS_NR_bPR: NovaScreen (NVS) Nuclear Receptor Binding Assay for bovine Progextron Receptor (PR) (AID 2283343).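 Also: actives lower bound radioligand signal below DMSO meaning displacement of the label.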 The essentials: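 Scintillation counts of bound radioligand were read 18 hours after chemical addition to membranes extracted from bovine uterus. Displacement was scored as loss of signal relative to DMSO controls. Screening began at 25 uM in duplicate.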

Experiment [8] has as its target human Serotonin, 5-Hydroxytryptamine Receptor 3 (5HT3), HTR3A (gene 3359) (UniProt P46098). As to the kind of experiment: NVS_LGIC_h5HT3: NovaScreen (NVS) Ligand-Gated Ion Channel Assay for human Serotonin, 5-Hydroxytryptamine Receptor 3 (5HT3) (AID 2283325). The essentials: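 Initially tested at 25 uM in duplicate, then up to 50 uM in concentration-response for actives, compounds competed with a radioligand for HEK293-derived human 5-HT3 receptor. Bound counts were measured by filtration and scintillation at 1 h; loss of signal versus DMSO.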

Experiment [9] addresses Voltage-gated inwardly rectifying potassium channel KCNH2 (Homo sapiens) (UniProt Q12809). Kind of experiment: NVS_IC_hKhERGCh: NovaScreen (NVS) Ion Channel Assay for human Potassium Channel ERG (KhERGCh) (AID 2283333). In outline: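 Membranes from CHO cells expressing human ERG; displacement of radioligand measured by filtration and scintillation after 0.75 h. Single-concentration duplicate screen at 25 uM, then concentration-response for actives; DMSO baseline.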

Experiment [10] relates to guinea pig Histamine Receptor (H2), gene 100729734. As to the kind of experiment: NVS_GPCR_gH2: NovaScreen (NVS) G Protein-Coupled Receptor Assay for guinea pig Histamine Receptor (H2) (AID 2283342). The essentials: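 Guinea pig striatal membrane preparation with specific radioligand; bound counts measured by filtration and scintillation 1 h post-dosing, DMSO as baseline. Chemicals passing a 25 uM duplicate screen were titrated to a 50 uM maximum.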

In experiment [11] the target is human Constitutive Androstane Receptor (CAR), NR1I3 (gene 9970) (UniProt Q14994). As to the kind of experiment: NVS_NR_hCAR_Antagonist: NovaScreen (NVS) Nuclear Receptor Binding Assay for human Constitutive Androstane Receptor Antagonism (CAR) (AID 2283344). The essentials: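 Single 25 uM duplicate primary screen, with concentration-series follow-up on actives. Cell-free binding format run in antagonist mode, TR-FRET signal taken 1 h post-dose; activity is signal loss relative to DMSO.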

In experiment [12] the target is Glutamate receptor ionotropic, kainate 1 (Rattus norvegicus) (UniProt P22756). As to the kind of experiment: NVS_IC_rKAR: NovaScreen (NVS) Ion Channel Assay for rat Kainic Acid Receptors (KAR) (AID 2283334; active = hit-call score of the fitted dose curve at least 0.9, where 1 is the maximum; inactive = score below 0.9). The essentials:
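Rat forebrain membrane preparation incubated 1 h with radioligand and test chemical; bound signal read by filtration and scintillation. Single-concentration screen at 25 uM, then concentration series to 50 uM maximum.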

The target in experiment [13] is rat Thyrotropin Releasing Hormone Receptor (TRH), Trhr (gene 25570) (UniProt Q01717). As to the kind of experiment: NVS_GPCR_rTRH: NovaScreen (NVS) G Protein-Coupled Receptor Assay for rat Thyrotropin Releasing Hormone Receptor (TRH) (AID 2283329).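 Also: hit means lower bound tracer signal versus DMSO baseline.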 The essentials:
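Cell-free radioligand binding on rat forebrain membranes; bound tracer measured by filter-based scintillation counting 4 hours after dosing. Loss of signal versus DMSO baseline indicates displacement; primary screen at 25 uM in duplicate, actives then run in concentration series.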

Experiment [14] concerns the target rat Glutamate, MK-801 Agonist Site (GluNMDA_MK801), Grin1 (gene 24408) (UniProt P35439). As to the kind of experiment: NVS_LGIC_rGluNMDA_MK801_Agonist: NovaScreen (NVS) Ligand-Gated Ion Channel Assay for rat Glutamate, MK-801 Agonist Site (GluNMDA_MK801) (AID 2283340). The essentials: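 Rat forebrain membrane preparation; MK-801-site radioligand binding read by filtration and scintillation after 1.5 h. Single-point 25 uM duplicate screen, followed by singleton concentration series to 50 uM max; DMSO baseline.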

Experiment [15] addresses bovine Gamma-Aminobutyric Acid Type A Receptor Agonist (GABAR Agonist), GABRA1 (gene 780973) (UniProt P08219). Kind of experiment: NVS_LGIC_bGABAR_Agonist: NovaScreen (NVS) Ligand-Gated Ion Channel Assay for bovine Gamma-Aminobutyric Acid Type A Receptor Agonist (GABAR Agonist) (AID 2283338). In outline: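 Radioligand binding to bovine cerebellar membranes in agonist format, read by filter-based scintillation counting after 1 h. Primary screen in duplicate at 25 uM, with actives followed in concentration series. Gain of signal versus DMSO.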

Sequence of rat Glutamate, AMPA Site (AMPA), Gria1 (gene 50592) (P19490 whole entry, looked up): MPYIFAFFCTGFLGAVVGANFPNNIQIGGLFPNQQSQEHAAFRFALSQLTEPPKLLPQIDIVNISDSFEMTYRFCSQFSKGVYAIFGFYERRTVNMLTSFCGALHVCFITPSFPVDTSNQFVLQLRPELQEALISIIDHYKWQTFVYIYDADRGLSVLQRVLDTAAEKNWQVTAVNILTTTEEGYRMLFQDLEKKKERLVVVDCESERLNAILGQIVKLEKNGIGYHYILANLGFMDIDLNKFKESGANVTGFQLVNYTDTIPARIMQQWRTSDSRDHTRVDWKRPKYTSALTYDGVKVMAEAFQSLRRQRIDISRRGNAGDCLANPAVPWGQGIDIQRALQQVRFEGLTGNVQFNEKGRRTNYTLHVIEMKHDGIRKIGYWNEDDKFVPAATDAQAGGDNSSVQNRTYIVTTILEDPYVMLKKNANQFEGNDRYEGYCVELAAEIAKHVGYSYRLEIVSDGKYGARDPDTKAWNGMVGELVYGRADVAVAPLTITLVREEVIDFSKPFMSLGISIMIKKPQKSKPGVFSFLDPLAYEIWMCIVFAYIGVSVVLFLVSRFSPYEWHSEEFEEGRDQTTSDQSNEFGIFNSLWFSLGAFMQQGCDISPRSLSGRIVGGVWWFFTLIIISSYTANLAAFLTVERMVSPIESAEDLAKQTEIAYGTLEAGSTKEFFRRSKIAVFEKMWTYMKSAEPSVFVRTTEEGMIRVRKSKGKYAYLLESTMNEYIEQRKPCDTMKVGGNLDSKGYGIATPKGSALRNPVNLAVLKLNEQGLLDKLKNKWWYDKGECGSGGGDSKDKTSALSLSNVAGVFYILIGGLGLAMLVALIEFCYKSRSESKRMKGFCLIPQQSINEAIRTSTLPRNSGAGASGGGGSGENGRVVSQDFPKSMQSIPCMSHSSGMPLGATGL
Sequence of rat Peripheral-type Benzodiazepine Receptor (PBR), Tspo (gene 24230) (P16257 whole entry, looked up): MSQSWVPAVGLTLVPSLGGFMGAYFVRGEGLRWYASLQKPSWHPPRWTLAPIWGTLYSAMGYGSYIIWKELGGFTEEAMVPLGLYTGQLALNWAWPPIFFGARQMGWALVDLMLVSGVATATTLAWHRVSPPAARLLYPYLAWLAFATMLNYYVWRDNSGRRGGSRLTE
Sequence of human Peripheral-type Benzodiazepine Receptor (PBR), TSPO (gene 706) (P30536 whole entry, looked up): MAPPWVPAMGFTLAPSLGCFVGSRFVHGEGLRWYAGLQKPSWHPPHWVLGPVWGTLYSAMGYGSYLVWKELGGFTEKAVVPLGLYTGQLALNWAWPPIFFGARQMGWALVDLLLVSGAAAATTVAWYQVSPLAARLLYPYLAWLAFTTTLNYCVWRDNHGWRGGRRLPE
Sequence of Voltage-gated inwardly rectifying potassium channel KCNH2 (Homo sapiens) (Q12809 whole entry, looked up): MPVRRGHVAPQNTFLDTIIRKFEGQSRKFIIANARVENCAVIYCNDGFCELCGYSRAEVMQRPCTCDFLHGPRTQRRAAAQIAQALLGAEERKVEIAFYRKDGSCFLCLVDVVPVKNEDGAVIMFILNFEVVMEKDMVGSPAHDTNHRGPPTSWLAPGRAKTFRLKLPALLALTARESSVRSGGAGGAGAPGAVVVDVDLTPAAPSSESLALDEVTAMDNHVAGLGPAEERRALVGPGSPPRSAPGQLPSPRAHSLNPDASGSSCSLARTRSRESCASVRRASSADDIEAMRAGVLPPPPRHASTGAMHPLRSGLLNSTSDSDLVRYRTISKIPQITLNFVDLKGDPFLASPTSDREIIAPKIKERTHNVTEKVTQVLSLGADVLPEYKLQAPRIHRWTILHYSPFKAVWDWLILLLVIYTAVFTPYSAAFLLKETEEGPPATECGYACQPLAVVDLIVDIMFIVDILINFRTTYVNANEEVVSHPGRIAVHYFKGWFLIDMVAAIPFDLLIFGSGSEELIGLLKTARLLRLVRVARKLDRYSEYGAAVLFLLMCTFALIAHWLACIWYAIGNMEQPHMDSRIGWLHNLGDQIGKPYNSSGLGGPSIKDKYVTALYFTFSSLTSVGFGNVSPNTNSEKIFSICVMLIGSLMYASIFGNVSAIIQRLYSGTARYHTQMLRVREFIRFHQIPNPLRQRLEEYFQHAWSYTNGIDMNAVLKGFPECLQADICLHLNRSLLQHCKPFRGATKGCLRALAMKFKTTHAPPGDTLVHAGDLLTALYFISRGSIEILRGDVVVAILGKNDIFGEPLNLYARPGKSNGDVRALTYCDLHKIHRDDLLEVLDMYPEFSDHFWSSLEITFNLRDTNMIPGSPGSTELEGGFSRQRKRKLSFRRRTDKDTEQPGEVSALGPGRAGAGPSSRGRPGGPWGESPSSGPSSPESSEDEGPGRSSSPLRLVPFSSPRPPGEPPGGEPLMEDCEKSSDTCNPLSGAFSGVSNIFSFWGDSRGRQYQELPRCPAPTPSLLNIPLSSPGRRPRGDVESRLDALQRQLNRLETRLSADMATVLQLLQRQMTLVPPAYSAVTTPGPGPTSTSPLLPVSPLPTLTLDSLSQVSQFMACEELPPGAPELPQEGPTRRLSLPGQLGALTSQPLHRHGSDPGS
Sequence of bovine Estrogen Receptor (ER), ESR1 (gene 407238) (P49884 whole entry, looked up): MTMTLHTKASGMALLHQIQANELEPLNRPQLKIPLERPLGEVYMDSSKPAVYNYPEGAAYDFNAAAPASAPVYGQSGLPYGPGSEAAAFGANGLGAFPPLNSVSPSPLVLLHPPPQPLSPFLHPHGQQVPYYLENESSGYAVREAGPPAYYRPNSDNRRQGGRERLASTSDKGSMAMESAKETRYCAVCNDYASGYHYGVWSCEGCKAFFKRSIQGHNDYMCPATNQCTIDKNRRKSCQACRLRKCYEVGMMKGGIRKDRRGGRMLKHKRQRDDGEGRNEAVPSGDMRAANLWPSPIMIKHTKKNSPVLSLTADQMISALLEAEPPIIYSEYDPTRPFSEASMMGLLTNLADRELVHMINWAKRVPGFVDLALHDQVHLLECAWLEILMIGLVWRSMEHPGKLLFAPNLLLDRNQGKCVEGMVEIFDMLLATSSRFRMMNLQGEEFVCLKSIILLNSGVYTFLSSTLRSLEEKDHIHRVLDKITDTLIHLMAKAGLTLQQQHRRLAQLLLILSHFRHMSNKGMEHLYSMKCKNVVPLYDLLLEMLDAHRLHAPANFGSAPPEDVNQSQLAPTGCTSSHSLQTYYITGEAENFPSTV
Sequence of human Constitutive Androstane Receptor (CAR), NR1I3 (gene 9970) (Q14994 whole entry, looked up): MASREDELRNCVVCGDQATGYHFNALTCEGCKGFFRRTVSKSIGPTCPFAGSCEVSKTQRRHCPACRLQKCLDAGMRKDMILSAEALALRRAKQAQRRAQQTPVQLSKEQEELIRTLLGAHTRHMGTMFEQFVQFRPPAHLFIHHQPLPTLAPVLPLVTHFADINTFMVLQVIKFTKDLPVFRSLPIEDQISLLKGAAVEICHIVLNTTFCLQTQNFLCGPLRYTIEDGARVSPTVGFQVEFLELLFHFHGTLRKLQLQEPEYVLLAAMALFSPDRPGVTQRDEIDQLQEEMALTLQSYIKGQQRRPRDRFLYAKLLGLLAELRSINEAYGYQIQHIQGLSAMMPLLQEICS
Sequence of Glutamate receptor ionotropic, kainate 1 (Rattus norvegicus) (P22756 whole entry, looked up): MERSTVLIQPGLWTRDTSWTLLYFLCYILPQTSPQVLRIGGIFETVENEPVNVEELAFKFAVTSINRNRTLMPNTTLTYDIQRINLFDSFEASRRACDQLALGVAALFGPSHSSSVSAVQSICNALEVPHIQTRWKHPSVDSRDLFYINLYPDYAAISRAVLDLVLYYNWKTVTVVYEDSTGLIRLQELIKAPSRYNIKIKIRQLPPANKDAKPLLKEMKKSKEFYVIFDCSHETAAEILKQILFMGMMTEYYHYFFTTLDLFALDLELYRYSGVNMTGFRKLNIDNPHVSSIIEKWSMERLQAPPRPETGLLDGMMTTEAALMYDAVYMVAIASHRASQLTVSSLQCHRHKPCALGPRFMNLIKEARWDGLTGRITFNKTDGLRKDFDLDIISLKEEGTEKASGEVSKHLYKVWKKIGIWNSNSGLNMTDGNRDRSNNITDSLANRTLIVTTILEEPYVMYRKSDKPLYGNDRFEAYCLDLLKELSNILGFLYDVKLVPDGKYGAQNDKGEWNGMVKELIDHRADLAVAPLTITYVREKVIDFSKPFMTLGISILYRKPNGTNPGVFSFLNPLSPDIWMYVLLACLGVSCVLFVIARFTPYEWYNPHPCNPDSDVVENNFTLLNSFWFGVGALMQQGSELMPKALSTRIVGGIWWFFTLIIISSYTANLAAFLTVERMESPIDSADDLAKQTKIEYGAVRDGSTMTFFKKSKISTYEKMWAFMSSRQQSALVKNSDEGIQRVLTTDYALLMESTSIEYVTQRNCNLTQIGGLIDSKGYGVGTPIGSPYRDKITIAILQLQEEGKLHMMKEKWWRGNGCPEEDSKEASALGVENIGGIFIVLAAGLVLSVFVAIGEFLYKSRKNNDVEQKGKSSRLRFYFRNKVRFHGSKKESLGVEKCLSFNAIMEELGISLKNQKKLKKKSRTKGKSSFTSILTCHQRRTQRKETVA
Sequence of human Serotonin, 5-Hydroxytryptamine Receptor 3 (5HT3), HTR3A (gene 3359) (P46098 whole entry, looked up): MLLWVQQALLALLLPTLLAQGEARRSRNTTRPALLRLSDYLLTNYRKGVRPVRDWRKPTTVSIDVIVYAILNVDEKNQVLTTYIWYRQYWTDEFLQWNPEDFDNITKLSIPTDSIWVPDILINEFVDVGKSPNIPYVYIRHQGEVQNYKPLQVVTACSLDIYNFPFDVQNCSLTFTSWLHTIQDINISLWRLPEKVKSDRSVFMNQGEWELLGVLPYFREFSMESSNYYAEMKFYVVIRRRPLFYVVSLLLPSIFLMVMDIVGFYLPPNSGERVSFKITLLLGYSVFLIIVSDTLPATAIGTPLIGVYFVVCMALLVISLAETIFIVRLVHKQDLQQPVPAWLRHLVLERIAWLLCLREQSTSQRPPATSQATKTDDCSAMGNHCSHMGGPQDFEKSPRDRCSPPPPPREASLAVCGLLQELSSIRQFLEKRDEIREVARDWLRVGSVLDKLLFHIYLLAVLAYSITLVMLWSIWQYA

On to `OC12N=C(c3ccccc3)SC1Cc1cc(Cl)ccc12` (centres undefined), for which the AC50 in experiment [1] is 2.62 µM (active); in experiment [3], 6.16 µM (active). The outcome in experiment [2], in [4] and in experiment [5] was inactive.
For `CC/C(=C(/CC)c1ccc(O)cc1)c1ccc(O)cc1`, the call in experiment [6] and in experiment [2] was inactive. Besides, the AC50 in experiment [2] was 202 nM (active) and 13.5 µM (active); in experiment [3], 20.8 µM (active) and 25 µM (active) and 1.49 µM (active); in [7] it was 12.4 µM (active); with NCBI gene 100848466 it was 9.68 µM (active).
`CN(C)c1ccc(C(=C2C=CC(=[N+](C)C)C=C2)c2ccc(N(C)C)cc2)cc1`: the call in [6] and in experiment [5] was inactive. The AC50 in experiment [8] is 16.7 µM (active); in experiment [2] it was 1.4 µM (active); in experiment [9] it was 5.33 µM (active); in [3], 5.36 µM (active); in experiment [7], 5.44 µM (active); in experiment [10] it was 0.827 µM (active). In addition, the half-maximal activity concentration (AC50) in the experiment on NCBI gene 100848466 was 4.43 µM (active).
`Clc1cc(Cl)c2c(c1)N=C1CCCCCN1C2`: the figures for the AC50 in experiment [8] and in experiment [10] were 12.5 µM (active) and 1.85 µM (active), respectively. The outcome in experiment [7] and in [11] was inactive.
As for `O=c1[nH]sc2ccccc12`, the compound was classed as inactive in experiment [6] and in experiment [12].
In the case of `CCCCCc1ccc(N)cc1`, the outcome in experiment [13] and in experiment [5] was inactive.
Regarding `CC[C@@H]1C[C@H](N(Cc2cc(C(F)(F)F)cc(C(F)(F)F)c2)C(C)=O)c2cc(C(F)(F)F)ccc2N1C(=O)OC(C)C`, the compound was called inactive in experiment [2].
As for `c1ccc(C[n+]2cccc3ccccc32)cc1`, the call in [14] and in experiment [5] was inactive. Besides, in experiment [10], the concentration at half-maximal activity (AC50) is 25 µM (active).
On to `CC1=CC(=O)/C(=C(/C)O)C(=O)O1`, for which, in experiment [11], the call was inactive.
For `CCCCCCCCCCCC[N+](C)(C)C`, the concentration at half-maximal activity (AC50) is 10.2 µM (active) in experiment [9], 12.2 µM (active) in experiment [7] and 19.6 µM (active) in [10].
As to `CCCC(=O)OCCC(C)C`, the call in experiment [12] was inactive.
On to `CC(C)(C)c1cc(/C=C2\SC(N)=NC2=O)cc(C(C)(C)C)c1O`, for which the call in [5] was inactive.
As for `CCN(CC)C(=O)c1cc(S(=O)(=O)Cc2ccccc2)c(N2CCC(c3ccccc3)CC2)cc1N(CC)CCN(C)C`, the AC50 in experiment [2] is 3.31 µM (active); in experiment [9], 6.17 µM (active); in [7], 0.214 µM (active); in experiment [10], 2.84 µM (active). Also, the result in experiment [15] and in experiment [11] was inactive.

The values above are taken from PubChem BioAssay (EPA / NIEHS).
